Records with an inconclusive call do not appear. Entries that show only a call come without a potency. The source made the active and inactive calls. The call rests on the fitted dose curve; in most records, active means well fitted curve in the direction sought with a large enough effect; inconclusive means small, poorly fitted or top-dose-only effect, or another doubt; inactive means no such curve, though single readings can be large; an effect the other way counts as inactive or inconclusive.
What was measured:
[1] = qHTS of pediatric cancer cell lines to identify multiple opportunities for drug repurposing: Primary screen for TC32 cells (AID 1347089); further: nearly all actives have a fitted effect of over 60% in size
In short: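 Luminescent ATP read-out (CellTiter-Glo) of metabolically active TC32 cells after 48 h exposure. Concentration-response curves came from 11-point (MIPE, 0.78 nM–46 µM) or 8-point (NPC, 0.59 nM–46 µM) primary titrations; follow-up used 11 points.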

[2] = qHTS of pediatric cancer cell lines to identify multiple opportunities for drug repurposing: Primary screen for DAOY cells (AID 1347090); further: series mostly up to about 46 µM; nearly all actives have a fitted effect of over 55% in size
In short: (§1)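 Cell viability, CellTiter-Glo luminescence; 500-1,000 cells/well, 8- or 11-point titration, 48 h compound exposure at 37 degrees C, 5% CO2. Controls: DMSO neutral, bortezomib 2.3 µM final as positive.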

[3] = qHTS of pediatric cancer cell lines to identify multiple opportunities for drug repurposing: Primary screen for SJ-GBM2 cells (AID 1347091)
In short: as §1

[4] = qHTS of pediatric cancer cell lines to identify multiple opportunities for drug repurposing: Primary screen for A673 cells (AID 1347092); further: nearly all actives have a fitted effect of over 45% in size; further: potency means the concentration at half of the fitted maximal effect
In short: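 Cell viability of A673 measured by CellTiter-Glo ATP luminescence after 48 hours compound exposure. Dilution series spanned 0.78 nM to 46 µM (MIPE, 11-point) or 0.59 nM to 46 µM (NPC, 8-point); bortezomib 2.3 uM positive control.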

[5] = qHTS of pediatric cancer cell lines to identify multiple opportunities for drug repurposing: Primary screen for SK-N-MC cells (AID 1347093); further: potency means the concentration at half of the fitted maximal effect
In short: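 Metabolically active cells were quantified by ATP-dependent luminescence (CellTiter-Glo, 15 min at room temperature) following 48 h treatment. Cells had been plated at 500-1,000 per well and settled for 5 h beforehand.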

[6] = qHTS of pediatric cancer cell lines to identify multiple opportunities for drug repurposing: Primary screen for BT-37 cells (AID 1347094); further: series mostly up to about 57 µM
In short: (§2)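 Plated cells (500-1,000 per well, growth media) were allowed to settle for 5 hours, treated with compound dilutions for 48 hours, then lysed with CellTiter-Glo for 15 min at room temperature before luminescence reading.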

[7] = qHTS of pediatric cancer cell lines to identify multiple opportunities for drug repurposing: Primary screen for NB-EBc1 cells (AID 1347095); further: potency means the concentration at half of the fitted maximal effect
In short: as §2

[8] = qHTS of pediatric cancer cell lines to identify multiple opportunities for drug repurposing: Primary screen for U-2 OS cells (AID 1347096); further: nearly all actives have a fitted effect of over 50% in size
In short: (§3)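 Cells (500-1,000/well) rested 5 h, then received compounds for 48 h; metabolically active cells were measured by CellTiter-Glo luminescence. Final concentrations spanned up to 46 µM (MIPE, 11-point) or 0.59 nM-46 µM (NPC, 8-point) in primary screens, 11-point in follow-ups.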

[9] = qHTS of pediatric cancer cell lines to identify multiple opportunities for drug repurposing: Primary screen for Saos-2 cells (AID 1347097); further: nearly all actives have a fitted effect of over 40% in size; further: potency means the concentration at half of the fitted maximal effect
In short: as §2

[10] = qHTS of pediatric cancer cell lines to identify multiple opportunities for drug repurposing: Primary screen for SK-N-SH cells (AID 1347098); further: nearly all actives have a fitted effect of over 65% in size
In short: as §3

[11] = qHTS of pediatric cancer cell lines to identify multiple opportunities for drug repurposing: Primary screen for NB1643 cells (AID 1347099); further: nearly all actives have a fitted effect of over 50% in size
In short: as §2

[12] = qHTS of pediatric cancer cell lines to identify multiple opportunities for drug repurposing: Primary screen for LAN-5 cells (AID 1347100)
In short: as §3

[13] = qHTS of pediatric cancer cell lines to identify multiple opportunities for drug repurposing: Primary screen for BT-12 cells (AID 1347101); further: nearly all actives have a fitted effect of over 25% in size
In short: as §3

[14] = qHTS of pediatric cancer cell lines to identify multiple opportunities for drug repurposing: Primary screen for Rh18 cells (AID 1347102); further: nearly all actives have a fitted effect of over 65% in size
In short: as §3

[15] = qHTS of pediatric cancer cell lines to identify multiple opportunities for drug repurposing: Primary screen for OHS-50 cells (AID 1347103); further: nearly all actives have a fitted effect of over 40% in size; further: potency means the concentration at half of the fitted maximal effect
In short: as §3

[16] = qHTS of pediatric cancer cell lines to identify multiple opportunities for drug repurposing: Primary screen for RD cells (AID 1347104); further: nearly all actives have a fitted effect of over 55% in size
In short: as §2

[17] = qHTS of pediatric cancer cell lines to identify multiple opportunities for drug repurposing: Primary screen for MG 63 (6-TG R) cells (AID 1347105); further: nearly all actives have a fitted effect of over 50% in size
In short: as §2

[18] = qHTS of pediatric cancer cell lines to identify multiple opportunities for drug repurposing: Primary screen for control Hh wild type fibroblast cells (AID 1347106);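 further: series mostly up to about 46 µM; a drop in luminescence marks cytotoxicity and a rise apparent proliferation; nearly all actives have a fitted effect of over 55% in size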
In short: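 Cells (500-1,000/well) in growth media were settled 5 h at 37 degrees C, then given compounds for 48 h. Viability was read as CellTiter-Glo luminescence. Primary runs used MIPE at 11 points (0.78 nM-46 µM) and NPC at 8 points (0.59 nM-46 µM); follow-ups used 11 points.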

[19] = qHTS of pediatric cancer cell lines to identify multiple opportunities for drug repurposing: Primary screen for Rh30 cells (AID 1347107); further: series mostly up to about 46 µM; nearly all actives have a fitted effect of over 75% in size
In short: as §3

[20] = qHTS of pediatric cancer cell lines to identify multiple opportunities for drug repurposing: Primary screen for Rh41 cells (AID 1347108);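 further: series mostly up to about 46 µM; luminescence drop marks cytotoxic hits; nearly all actives have a fitted effect of over 70% in size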
In short: as §2

Compound	Potency [1]	Potency [2]	Potency [3]	Potency [4]	Potency [5]	Potency [6]	Potency [7]	Potency [8]	Potency [9]	Potency [10]	Potency [11]	Potency [12]	Potency [13]	Potency [14]	Potency [15]	Potency [16]	Potency [17]	Potency [18]	Potency [19]	Potency [20]
CCOC(=O)C1(c2ccccc2)CCN(CCc2ccc(N)cc2)CC1	inactive	inactive	inactive	inactive	inactive	inactive	inactive	inactive	inactive	inactive	inactive	inactive	inactive	inactive	inactive	inactive	inactive	inactive	inactive	inactive
CC(Cc1ccc2c(c1)OCO2)NO (stereo not drawn)	inactive	inactive	inactive	inactive	inactive	inactive	inactive	inactive	inactive	inactive	inactive	inactive	inactive	inactive	inactive	inactive		inactive	inactive	inactive
CC(Cc1ccccc1)NCCCCl (stereo not drawn)	inactive	inactive	inactive	inactive	inactive	inactive	inactive	inactive	inactive	inactive	inactive	inactive	inactive	inactive	inactive	inactive	inactive	inactive	inactive	inactive
CCc1ccc(C2CCNCC2)cc1	inactive	inactive	inactive	inactive	inactive	inactive	inactive	inactive	inactive	inactive	inactive	inactive	inactive	inactive		inactive	inactive	inactive	inactive	inactive
O=C(O)CCCCCCNC1c2ccccc2CCc2ccccc21	inactive	inactive	inactive	inactive	inactive	inactive	inactive	inactive		inactive	inactive	inactive	inactive	inactive	inactive	inactive	inactive	inactive	inactive	inactive
CC(C)[N+](C)(CCC(C(N)=O)(c1ccccc1)c1ccccc1)C(C)C	inactive	inactive	inactive	inactive	inactive	inactive	inactive	inactive	inactive	inactive		inactive	inactive	inactive	inactive	inactive		inactive	inactive	inactive
CCCCC1C(=O)NC(=O)N(C2CCCCC2)C1=O (stereo not drawn)	inactive	inactive	inactive	inactive	inactive	inactive	inactive	inactive	inactive	inactive	inactive	inactive	inactive	inactive	inactive	inactive	inactive	inactive	inactive	inactive
C[C@]12CC[C@H]3[C@@H](CCC4=CC(=O)CC[C@@]43C)[C@@H]1CC[C@@H]2C(=O)O	inactive	inactive	inactive	inactive	inactive	inactive	inactive	inactive	inactive	inactive		inactive	inactive	inactive	inactive	inactive	inactive	inactive	inactive	inactive
Cc1cccc(Cc2cnc[nH]2)c1C	inactive	inactive	inactive	inactive	inactive	inactive	inactive	inactive	29.9 µM (active)	inactive	inactive	inactive	inactive	inactive		inactive	inactive	inactive	inactive	inactive
Cc1c(Cl)c(=O)oc2cc(OP(=O)(OCCCl)OCCCl)ccc12	inactive	inactive	inactive	inactive	inactive	inactive	inactive	inactive	inactive	inactive	inactive	inactive	inactive	inactive	inactive	inactive		inactive	inactive	inactive
CCC(=O)O[C@H]1CC[C@H]2[C@@H]3CCC4=CC(=O)CC[C@]4(C)[C@H]3CC[C@]12C	inactive	inactive	inactive	inactive		inactive	inactive	inactive	inactive		inactive		inactive	inactive		inactive	inactive	inactive	inactive	inactive
CC1=C2[C@H]3OC(=O)[C@@H](C)[C@@H]3CC[C@@]2(C)C=CC1=O	inactive	inactive	inactive	inactive	inactive	inactive	inactive	inactive		inactive	inactive	inactive	inactive	inactive	inactive	inactive		inactive	inactive	inactive
NC1(c2ccccc2)CCCCC1	inactive	inactive	inactive	30.3 µM (active)		inactive	inactive	inactive		inactive		inactive		inactive			inactive	inactive	inactive	
CCN(CC)Cc1nccn1-c1ccc([N+](=O)[O-])cc1C(=O)c1ccccc1Cl	inactive	inactive	inactive	inactive		inactive	inactive	inactive	inactive	inactive		inactive	inactive	inactive		inactive	inactive	inactive	inactive	inactive
CCC(=O)OC1(c2ccccc2)CCN(C)CC1	inactive	inactive	inactive	inactive	inactive	inactive	inactive	inactive			inactive	inactive	inactive	inactive		inactive	inactive	inactive	inactive	
C[C@H]1C(=O)O[C@@H]2CCN3CC=C(COC(=O)[C@](C)(O)[C@]1(C)O)[C@H]23	inactive	inactive	inactive	inactive		inactive	29.9 µM (active)	inactive	inactive	inactive			inactive	inactive	inactive	inactive		inactive	inactive	inactive

Compound	Potency [1]	Potency [2]	Potency [3]	Potency [4]	Potency [5]	Potency [6]	Potency [7]	Potency [8]	Potency [9]	Potency [10]	Potency [11]	Potency [12]	Potency [13]	Potency [14]	Potency [15]	Potency [16]	Potency [17]	Potency [18]	Potency [19]	Potency [20]
NC(=O)CN1CCCC1=O	inactive	inactive	inactive	inactive	inactive	inactive	inactive	inactive		inactive	inactive	inactive	inactive	inactive	inactive	inactive	inactive	inactive	inactive	inactive
COC(=O)C1=CCCN(C)C1	inactive	inactive	inactive	inactive		inactive	inactive	inactive	inactive	inactive	inactive	inactive	inactive	inactive	inactive	inactive	inactive	inactive	inactive	inactive
CNC(C)Cc1ccccc1OC (stereo not drawn)	inactive	inactive	inactive	inactive		inactive	inactive	inactive		inactive		inactive	inactive	inactive	inactive	inactive	inactive	inactive	inactive	inactive
COP(=O)(OC)C(O)C(Cl)(Cl)Cl (stereo not drawn)	inactive	inactive	inactive	inactive	inactive	inactive	inactive	inactive		inactive	inactive	inactive	inactive	inactive	inactive	inactive	inactive	inactive	inactive	inactive
C=CCN1CC[C@]23CCCC[C@H]2[C@H]1Cc1ccc(O)cc13	inactive	inactive	inactive	inactive	inactive	inactive	inactive	inactive		inactive		inactive	inactive	inactive	inactive	inactive	inactive	inactive	inactive	inactive
CC[C@H]1C[C@H]2[C@@H]3CCC4=CC(=O)CC[C@@H]4[C@H]3CC[C@]2(C)[C@H]1O	inactive	inactive	inactive	inactive		inactive	inactive	inactive				inactive		inactive		inactive		inactive		
CC(CC(C(N)=O)(c1ccccc1)c1ccccc1)N(C)C (stereo not drawn)	inactive	inactive	inactive	inactive	inactive	inactive	inactive	inactive		inactive	inactive	inactive	inactive	inactive		inactive	inactive	inactive	inactive	inactive
CCOC(C(=O)OCCN(C)C)(c1ccccc1)c1ccccc1	inactive	inactive	inactive	inactive		inactive	inactive	inactive	inactive	inactive		inactive	inactive	inactive		inactive		inactive	inactive	inactive
ClCc1cccc(Cl)c1	inactive	inactive	inactive	inactive	inactive	inactive	inactive	inactive		inactive	inactive	inactive	inactive	inactive	inactive	inactive		inactive	inactive	inactive
CCNc1nc(Cl)nc(NCC)n1	inactive	inactive	inactive	inactive	inactive	inactive	inactive	inactive		inactive	inactive	inactive	inactive	inactive	inactive	inactive	inactive	inactive	inactive	inactive
CCN(CC)CCOC(=O)C(C)(c1ccccc1)c1ccccc1	inactive	inactive	inactive	inactive	inactive	inactive	inactive	inactive		inactive	inactive	inactive	inactive	inactive		inactive	inactive	inactive	inactive	
CCCOC(=O)Cc1ccc(OCC(=O)N(CC)CC)c(OC)c1	inactive	inactive	inactive	inactive	inactive	inactive	inactive	inactive		inactive	inactive	inactive	inactive	inactive	inactive	inactive	inactive	inactive	inactive	inactive
C[C@@H]1CN(C2CCC(C#N)(c3ccc(F)cc3)CC2)CC[C@]1(C(=O)O)c1ccccc1 (stereo partly drawn)	inactive	inactive	inactive	inactive	inactive	inactive	inactive	inactive		inactive		inactive	inactive	inactive	inactive	inactive	inactive	inactive	inactive	inactive
CCO[C@H]1O[C@@H]2OC3(C)CC[C@H]4[C@H](C)CC[C@@H]([C@H]1C)[C@@]24OO3	inactive	inactive	inactive	inactive	4.73 µM (active)	inactive		inactive			inactive			inactive	13.8 µM (active)		inactive	inactive	inactive	
Nc1ccc(N)cc1	inactive	inactive	inactive	21.1 µM (active)		inactive		inactive			inactive		inactive	inactive	inactive	inactive	inactive	inactive	inactive	inactive
CCN(Cc1ccc(Cl)nc1)/C(=C/[N+](=O)[O-])NC	inactive	inactive	inactive	inactive	inactive	inactive	inactive	inactive		inactive	inactive	inactive	inactive	inactive	inactive	inactive	inactive	inactive	inactive	inactive

— PubChem BioAssay (NCATS)
